This is part of a sample that, as a whole, favours compounds with a hit. Of some 83,000 tested, about 20% had one in any assay.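 Step 1: grow cells in 96-well plates. Step 2: add test compound at a single concentration. Step 3: incubate 48 h. Step 4: record percent growth.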 Unmarked numbers belong to inactive results. Calls of active or inactive are those of the source. The calls were made as follows: active = growth percent below 10; inactive = the rest.
Columns and labels:
Experiment in all cases: NCI-60 one-dose screen, 48 h (100 = growth as untreated, 0 = no growth, -100 = all killed)
Details in all cases: 10 µM unless noted
SR leukemia = system: SR leukemia
RPMI-8226 leukemia = system: RPMI-8226 leukemia
OVCAR-4 ovarian = system: OVCAR-4 ovarian
SK-OV-3 ovarian = system: SK-OV-3 ovarian
IGROV1 ovarian = system: IGROV1 ovarian
OVCAR-3 ovarian = system: OVCAR-3 ovarian
HS 578T breast = system: HS 578T breast
NCI/ADR-RES ovarian = system: NCI/ADR-RES ovarian
OVCAR-5 ovarian = system: OVCAR-5 ovarian
OVCAR-8 ovarian = system: OVCAR-8 ovarian

Cc1cc(C)nc(SC2=C(Nc3ccc(C)c(Cl)c3)C(=O)N(Cc3ccccc3)C2=O)n1
growth (SR leukemia): 25.4% [30 µM]
growth (RPMI-8226 leukemia): 7.62% [30 µM] (active)
growth (OVCAR-4 ovarian): 58.2% [30 µM]
growth (SK-OV-3 ovarian): 99% [30 µM]
growth (IGROV1 ovarian): 45.1% [30 µM]
growth (OVCAR-3 ovarian): 69% [30 µM]
growth (HS 578T breast): 72.1% [30 µM]
growth (NCI/ADR-RES ovarian): 62.8% [30 µM]

Clc1ccc2c(NCCCCNc3nc(N4CCCCC4)nc4ccccc34)ccnc2c1
growth (SR leukemia): -35.7% (active)
growth (RPMI-8226 leukemia): -45.9% (active)
growth (OVCAR-5 ovarian): 17.1%
growth (OVCAR-4 ovarian): 29.8%
growth (SK-OV-3 ovarian): 50.8%
growth (IGROV1 ovarian): 20.8%
growth (OVCAR-3 ovarian): -27.3% (active)
growth (HS 578T breast): -19.9% (active)
growth (NCI/ADR-RES ovarian): 19.3%

CCCCN(CCCC)CCCn1c(-c2ccccc2)ccc1-c1ccccc1
growth (SR leukemia): 42.7%
growth (RPMI-8226 leukemia): -2.32% (active)
growth (OVCAR-5 ovarian): 73.4%
growth (OVCAR-4 ovarian): 37%
growth (SK-OV-3 ovarian): 81.3%
growth (IGROV1 ovarian): 64.5%
growth (OVCAR-3 ovarian): 59.2%
growth (HS 578T breast): 82.7%
growth (NCI/ADR-RES ovarian): 65.1%

Cn1ccnc1C(=O)/C=C/c1ccccc1
growth (SR leukemia): 18.9%
growth (RPMI-8226 leukemia): -8.79% (active)
growth (OVCAR-5 ovarian): 38.7%
growth (OVCAR-4 ovarian): 26.8%
growth (SK-OV-3 ovarian): 27.5%
growth (OVCAR-3 ovarian): 0.598% (active)
growth (HS 578T breast): -2.82% (active)
growth (NCI/ADR-RES ovarian): 20.9%

CCOC(=O)c1sc2nc(-c3cccc(OC)c3)nc(N3CCOCC3)c2c1C
growth (SR leukemia): 98.4%
growth (OVCAR-8 ovarian): 102%
growth (OVCAR-5 ovarian): 96.6%
growth (OVCAR-4 ovarian): 96.2%
growth (SK-OV-3 ovarian): 102%
growth (IGROV1 ovarian): 87.3%
growth (OVCAR-3 ovarian): 108%
growth (HS 578T breast): 104%
growth (NCI/ADR-RES ovarian): 90%

CS(=O)(=O)c1ccc(-n2nc(-c3ccc(Br)cc3)c3ccccc3c2=O)cc1
growth (SR leukemia): 110%
growth (OVCAR-8 ovarian): 100%
growth (OVCAR-5 ovarian): 108%
growth (OVCAR-4 ovarian): 97.8%
growth (SK-OV-3 ovarian): 94.3%
growth (IGROV1 ovarian): 109%
growth (OVCAR-3 ovarian): 102%
growth (HS 578T breast): 100%

Cc1ccc(/C=C2\SC(=S)N(CC(=O)NCCCN3CCOCC3)C2=O)cc1
growth (SR leukemia): 97.2%
growth (RPMI-8226 leukemia): 95.9%
growth (OVCAR-5 ovarian): 101%
growth (OVCAR-4 ovarian): 91.3%
growth (SK-OV-3 ovarian): 82.7%
growth (IGROV1 ovarian): 107%
growth (OVCAR-3 ovarian): 102%
growth (HS 578T breast): 87.4%
growth (NCI/ADR-RES ovarian): 96.5%

CSc1ccc(SC2c3ccc(C)cc3Oc3nc(N)c(C#N)c(N)c32)cc1 (stereo not drawn)
growth (SR leukemia): -22.9% (active)
growth (RPMI-8226 leukemia): -38% (active)
growth (OVCAR-5 ovarian): -80.8% (active)
growth (OVCAR-4 ovarian): -94.8% (active)
growth (SK-OV-3 ovarian): 15.1%
growth (IGROV1 ovarian): -86.2% (active)
growth (OVCAR-3 ovarian): -94.7% (active)
growth (HS 578T breast): -8.07% (active)
growth (NCI/ADR-RES ovarian): -18.6% (active)

CCc1nnc(CNc2ccc(Cl)cc2)o1
growth (SR leukemia): 88.6%
growth (OVCAR-8 ovarian): 109%
growth (OVCAR-5 ovarian): 95.6%
growth (OVCAR-4 ovarian): 99.2%
growth (SK-OV-3 ovarian): 88.5%
growth (IGROV1 ovarian): 105%
growth (OVCAR-3 ovarian): 99.9%
growth (HS 578T breast): 102%
growth (NCI/ADR-RES ovarian): 97.8%

COc1ccc(-n2nc(C)c3c(Nc4ccc(NC(=O)Nc5cc(C(F)(F)F)ccc5F)cc4)ncnc32)cc1
growth (SR leukemia): 28.4%
growth (OVCAR-8 ovarian): 26.4%
growth (OVCAR-5 ovarian): 25.1%
growth (OVCAR-4 ovarian): 57.8%
growth (SK-OV-3 ovarian): 29.5%
growth (IGROV1 ovarian): 39.2%
growth (OVCAR-3 ovarian): 25.2%
growth (HS 578T breast): 28.4%
growth (NCI/ADR-RES ovarian): 24.1%

CC(=O)OC[C@H]1O[C@H](OC(C)=O)[C@H](NC(=O)/C=C/CCl)[C@@H](OC(C)=O)[C@@H]1OC(C)=O
growth (SR leukemia): 44.5%
growth (OVCAR-8 ovarian): 81.6%
growth (OVCAR-5 ovarian): 84.5%
growth (OVCAR-4 ovarian): 68.2%
growth (SK-OV-3 ovarian): 57.2%
growth (IGROV1 ovarian): 93.9%
growth (OVCAR-3 ovarian): 30.6%
growth (HS 578T breast): 92%
growth (NCI/ADR-RES ovarian): 90.7%

C=CC(COC(c1ccccc1)(c1ccccc1)c1ccccc1)N(CC)CC (stereo not drawn)
growth (SR leukemia): 44.7%
growth (OVCAR-8 ovarian): 77%
growth (OVCAR-5 ovarian): 66.1%
growth (OVCAR-4 ovarian): 67.9%
growth (SK-OV-3 ovarian): 75.5%
growth (IGROV1 ovarian): 62%
growth (OVCAR-3 ovarian): 71.9%
growth (HS 578T breast): 85.7%
growth (NCI/ADR-RES ovarian): 62.4%

NC(=NCCCOc1ccc(Cl)cc1)Nc1ccc(C(F)(F)F)cc1
growth (SR leukemia): -23.7% (active)
growth (OVCAR-8 ovarian): 66.3%
growth (OVCAR-5 ovarian): 48.4%
growth (OVCAR-4 ovarian): 34%
growth (SK-OV-3 ovarian): 78.1%
growth (IGROV1 ovarian): -20.5% (active)
growth (OVCAR-3 ovarian): 58.3%
growth (HS 578T breast): 52.4%
growth (NCI/ADR-RES ovarian): 62.8%

O=S(=O)(Nc1ccc(NS(=O)(=O)c2ccccc2)c(Cl)c1)c1ccccc1
growth (SR leukemia): 90.9%
growth (OVCAR-8 ovarian): 103%
growth (OVCAR-5 ovarian): 108%
growth (OVCAR-4 ovarian): 100%
growth (SK-OV-3 ovarian): 104%
growth (IGROV1 ovarian): 98.6%
growth (OVCAR-3 ovarian): 104%
growth (HS 578T breast): 103%
growth (NCI/ADR-RES ovarian): 100%

— PubChem BioAssay (NCI)
